Screening data deposited in PubChem by several laboratories.
This excerpt belongs to a sample that is enriched for hits.
ARNT-TACC3 inh: disruptors of human ARNT/TACC3 interaction. inhibition, % at 9.99 µM. AID 623870. 0.66% of 390,000 active. AlphaScreen His-ARNT PAS-B/GST-TACC3 binding, luminescence; TACC3 fragment carries E629A point mutation;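 active = mean inhibition of replicates at least 50% and at least half of replicates each reaching 50%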;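 note: 0% = complete ARNT plus TACC3 wells and 100% = ARNT alone without TACC3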
ERp5 block: blocks human ERp5 reductase activity on insulin. ERp5 insulin aggregation, absorbance 650 nm, 90 min. Q15084. inhibition, % at 9.99 µM. 0.05% of 350,000 active;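 active = mean replicate inhibition above about 25%, with every replicate also reaching it, limit read from the data, passing the limit was not always enough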
PDI turbidity: blocks human protein disulfide isomerase activity. PDI insulin aggregation turbidity, A650, 90 min. inhibition, % at 10 µM. 0.052% of 350,000 active;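 active = mean inhibition across replicates of 30% or more, whatever share of single replicates reach that level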
CendR NRP1 mod: alters CendR peptide binding to human NRP-1; 0.85% of 360,000 active; inhibition, % at 25 µM; FAM-RPARPAR peptide binding to NRP-1, fluorescence polarization; AID 602438; O14786;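 active = inhibition or corrected inhibition above about 18%, plus a signal ratio from 0.5 to 1.5, limit read from the data, passing the limit was not always enough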
ALR inh: inhibitors of human sulfhydryl oxidase ALR; P55789; 3.8% of 290,000 active; AID 485317; purified ALR, DTT oxidation, H2O2 HRP-luminol luminescence; inhibition, % (no concentration beside the values);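 active = mean replicate inhibition above about 79%, with every replicate also reaching it, limit read from the data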
Target sequence (P55789 whole entry, looked up): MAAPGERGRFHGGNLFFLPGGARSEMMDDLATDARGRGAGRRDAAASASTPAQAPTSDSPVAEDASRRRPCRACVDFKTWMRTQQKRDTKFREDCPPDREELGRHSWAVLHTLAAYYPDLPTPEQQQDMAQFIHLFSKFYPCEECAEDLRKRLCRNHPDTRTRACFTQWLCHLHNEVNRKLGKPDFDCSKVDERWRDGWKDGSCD
PglD DTNB: blocks C. jejuni PglD acetyltransferase activity; 0.098% of 360,000 active; purified PglD enzyme, DTNB colorimetric CoA detection; AID 602405; inhibition, % at 12.5 µM; in the data active = inhibition above about 16%, passing the limit was not always enough
Starred values were filed as active, the others as inactive.

For CO[C@H]1CN(C)C(=O)c2ccc(NC(=O)c3ccccc3F)cc2OC[C@@H](C)N(C(=O)c2ccccc2F)C[C@H]1C the results were ARNT-TACC3 inh -1.3, ERp5 block -4.7 and PglD DTNB 1.0.
Screening CCc1cc2c(=O)n(Cc3ccco3)c(SCc3c(C)noc3C)nc2s1 returned ARNT-TACC3 inh -3.7, PDI turbidity -2.7, CendR NRP1 mod -11.5, ALR inh 99.0* and PglD DTNB 1.4.
Screening Cc1cc(S(=O)(=O)Nc2ccc(N(C)C)cc2)c(C)s1 returned ARNT-TACC3 inh 16.5, PDI turbidity -0.5, CendR NRP1 mod -4.3, ALR inh 99.5* and PglD DTNB -2.8.
For Cc1cccc(NC(=O)CSCC(=O)Nc2ccccc2N2CCCC2)c1 the results were ERp5 block 2.2, PDI turbidity 7.9, CendR NRP1 mod -10.2, ALR inh 98.9* and PglD DTNB -5.1.
Screening O=C(O)C1CCCCC1C(=O)Nc1ccccc1Nc1ccccc1 (stereo unspecified) returned ARNT-TACC3 inh 1.1, PDI turbidity -4.6, CendR NRP1 mod -20.7 and ALR inh 99.2*.
For Cc1ccc(C2C(C#N)=C(N)OC3=C2C(=O)CC(C)(C)C3)s1 (stereo unspecified) the results were ARNT-TACC3 inh 6.7, ERp5 block -3.8, PDI turbidity -2.0, CendR NRP1 mod -9.1, ALR inh 9.5 and PglD DTNB -4.1.
COc1cc(/C=C2\SC(=S)N(CC(=O)O)C2=O)ccc1OS(=O)(=O)c1ccc(C)cc1 was read as ARNT-TACC3 inh 2.9, ERp5 block 8.6, PDI turbidity -10.4, CendR NRP1 mod -38.4, ALR inh 89.4* and PglD DTNB -7.5.
For COc1ccccc1-c1cnc2c(c1)C(=O)N([C@H](C)CO)C[C@@H](C)[C@@H](CN(C)C(C)=O)O2 the results were ARNT-TACC3 inh -4.2, ERp5 block 1.2 and PglD DTNB 0.5.
Screening C=C1CCN([C@H](C(=O)O)C(C)C)S(=O)(=O)c2ccccc21 returned ARNT-TACC3 inh -0.6, ERp5 block -0.2, PDI turbidity 2.2, CendR NRP1 mod 35.9*, ALR inh -1.8 and PglD DTNB -0.2.
CC1CCOC(c2coc3ccccc3c2=O)O1 (stereo unspecified) was read as ARNT-TACC3 inh -3.8, ERp5 block -8.2, PDI turbidity 11.8, CendR NRP1 mod -7.4, ALR inh 3.4 and PglD DTNB -8.4.
Cc1noc(C)c1S(=O)(=O)Nc1ccc2c(c1)C(=O)N([C@@H](C)CO)C[C@@H](C)[C@@H](CN(C)C(=O)c1ccccc1)OCCCC[C@@H](C)O2 was read as ARNT-TACC3 inh -1.4, ERp5 block -1.2 and PglD DTNB 5.4.
COCc1ccc(CN2CCc3c([nH]c4ccccc34)C2C(C)(C)C)o1 (stereo unspecified) was read as ARNT-TACC3 inh 45.1*, ERp5 block -1.8, PDI turbidity -0.4, CendR NRP1 mod 7.9 and ALR inh 58.4.
Screening COC(=O)c1cc(Br)c(=O)n(CCc2ccc(O)cc2)c1 returned ARNT-TACC3 inh -22.3, PDI turbidity 1.6, CendR NRP1 mod 7.4, ALR inh 90.0* and PglD DTNB -0.4.
For O=C(C[C@@H]1CC[C@H](NC(=O)Cc2ccccn2)[C@@H](CO)O1)NCCCN1CCOCC1 the results were ARNT-TACC3 inh -14.7, ERp5 block 2.9 and PglD DTNB 4.3.
Screening COc1cc(/C=N/NC(=O)c2cc(-c3c(C)nn(-c4ccccc4)c3C)n[nH]2)ccc1O returned ERp5 block 1.5, PDI turbidity -4.8, CendR NRP1 mod 2.1, ALR inh 83.5* and PglD DTNB -1.5.
COc1ccc(OC)c(-c2c3cc(O)c(=O)cc-3oc3cc(O)c(O)cc23)c1 was read as ARNT-TACC3 inh 32.9, PDI turbidity 26.5, CendR NRP1 mod 121.2 and ALR inh 80.4*.
Cc1noc(C)c1NC(=O)Nc1ccc2c(c1)C(=O)N(C)[C@H]1CC[C@H](CC(=O)Nc3ccccc3F)O[C@@H]1CO2 was read as ERp5 block 2.4 and PglD DTNB 1.2.
C[C@H]1CN([C@@H](C)CO)C(=O)c2cc(NS(=O)(=O)c3cn(C)cn3)ccc2O[C@@H]1CN(C)C was read as ARNT-TACC3 inh 3.3, ERp5 block -1.8 and PglD DTNB -1.1.
For C[C@@H]1CCCCO[C@H](CN(C)S(=O)(=O)c2cccs2)[C@@H](C)CN([C@H](C)CO)C(=O)c2cc(NC(=O)c3ccncc3)ccc2O1 the results were ARNT-TACC3 inh -1.8, ERp5 block -2.0 and PglD DTNB 3.8.
For COc1ccc(C(=O)O)cc1S(=O)(=O)Nc1ccc(N2CCCCC2)cc1 the results were ARNT-TACC3 inh 6.1, ERp5 block 3.0, PDI turbidity 0.0, CendR NRP1 mod 5.9 and ALR inh 96.2*.
For COc1ccc(/C=C/C(=O)c2ccc(O)cc2)cc1 the results were ERp5 block -1.4, CendR NRP1 mod -46.6, ALR inh 97.4* and PglD DTNB -4.4.
For COc1ccc(NCC(=O)N/N=C/C2CCCCC2)cc1 the results were ARNT-TACC3 inh 7.9, ERp5 block -5.7, PDI turbidity 7.9, CendR NRP1 mod 7.8, ALR inh 92.1* and PglD DTNB 4.5.
`Cc1ccccc1-c1cc2nc(NCc3ccccc3)n(C)c(=O)c2s1` gave ERp5 block -2.3, PDI turbidity 1.2, CendR NRP1 mod 15.4 and PglD DTNB 1.9.
Screening COCCNC(=O)C1CC(c2ccc(C(F)(F)F)cc2)=NO1 (stereo unspecified) returned ARNT-TACC3 inh 1.0, ERp5 block 2.8, PDI turbidity 5.1, CendR NRP1 mod 27.9*, ALR inh -8.5 and PglD DTNB 2.2.
CCC(=O)N1CCC2(CC1)CN(Cc1ccccc1Cl)[C@H](CO)c1c2c2ccc(OC)cc2n1C was read as ERp5 block 5.1.
For C[C@@H]1CN([C@@H](C)CO)C(=O)c2cc(/C=C/c3ccccc3)cnc2O[C@@H]1CN(C)C(=O)c1cnccn1 the results were ARNT-TACC3 inh -3.9, ERp5 block -5.9 and PglD DTNB 0.1.
Screening Cc1cccc(C)c1NS(=O)(=O)c1cc2c3c(c1)CC(=O)N3CCC2 returned ERp5 block -1.5, PDI turbidity 0.1, CendR NRP1 mod -4.2, ALR inh 13.2 and PglD DTNB 5.0.
`C[n+]1cccc2cccc([O-])c21` gave ARNT-TACC3 inh 41.9, PDI turbidity 0.9 and CendR NRP1 mod 27.9*.
